# Results reported in PubChem BioAssay (EPA / NIEHS).
# Results filed as inconclusive are left out. Activity calls are given as the source filed them. The calls were made as follows: active = hit-call score of the fitted dose curve at least 0.9, where 1 is the maximum; inconclusive = response in the unintended direction; inactive = score below 0.9.
# Experiments:
# [1] = target: human Ephrin type-A Receptor 1 (EphA1), EPHA1 (gene 2041) (UniProt P21709); test: NVS_ENZ_hEphA1: NovaScreen (NVS) Enzymatic Assay for human Ephrin type-A Receptor 1 (EphA1) (AID 2283158);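 also: activity is signal loss versus DMSO meaning EphA1 kinase inhibition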
# Chain of human Ephrin type-A Receptor 1 (EphA1), EPHA1 (gene 2041) (P21709 whole entry, looked up): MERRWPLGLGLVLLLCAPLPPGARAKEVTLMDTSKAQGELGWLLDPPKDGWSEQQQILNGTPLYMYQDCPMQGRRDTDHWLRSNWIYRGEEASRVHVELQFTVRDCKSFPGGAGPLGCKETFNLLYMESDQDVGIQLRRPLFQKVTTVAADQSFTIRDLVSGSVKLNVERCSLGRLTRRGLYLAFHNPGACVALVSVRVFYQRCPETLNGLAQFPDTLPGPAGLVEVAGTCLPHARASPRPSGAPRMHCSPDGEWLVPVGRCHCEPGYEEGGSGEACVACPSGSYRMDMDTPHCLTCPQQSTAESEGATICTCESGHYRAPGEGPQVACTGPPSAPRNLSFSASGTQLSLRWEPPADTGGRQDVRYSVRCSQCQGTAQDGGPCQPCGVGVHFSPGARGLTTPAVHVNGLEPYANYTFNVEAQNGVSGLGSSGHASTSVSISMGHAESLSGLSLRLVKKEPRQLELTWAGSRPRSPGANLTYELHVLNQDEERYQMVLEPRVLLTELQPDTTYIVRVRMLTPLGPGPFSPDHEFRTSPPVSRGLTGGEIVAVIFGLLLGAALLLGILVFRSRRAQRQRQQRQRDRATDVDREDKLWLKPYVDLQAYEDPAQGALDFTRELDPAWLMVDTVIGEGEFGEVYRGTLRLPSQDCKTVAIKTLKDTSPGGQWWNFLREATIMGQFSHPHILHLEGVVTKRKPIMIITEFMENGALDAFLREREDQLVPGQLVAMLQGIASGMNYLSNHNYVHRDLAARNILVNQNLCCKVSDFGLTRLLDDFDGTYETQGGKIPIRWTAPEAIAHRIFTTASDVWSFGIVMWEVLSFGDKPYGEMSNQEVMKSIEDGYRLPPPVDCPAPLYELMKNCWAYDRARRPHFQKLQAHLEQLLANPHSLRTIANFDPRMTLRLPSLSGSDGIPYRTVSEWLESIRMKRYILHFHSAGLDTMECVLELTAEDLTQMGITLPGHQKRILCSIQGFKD
# In short: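 Biochemical kinase assay run cell-free; 1 h incubation; readout is fluorescence with mobility-shift separation of product. Concentration-response up to 50 uM for actives from a 25 uM screen.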
# [2] = target: human Phosphodiesterase 10 (PDE10), PDE10A (gene 10846) (UniProt Q9Y233); test: NVS_ENZ_hPDE10: NovaScreen (NVS) Enzymatic Assay for human Phosphodiesterase 10 (PDE10) (AID 2283195)
# Chain of human Phosphodiesterase 10 (PDE10), PDE10A (gene 10846) (Q9Y233 whole entry, looked up): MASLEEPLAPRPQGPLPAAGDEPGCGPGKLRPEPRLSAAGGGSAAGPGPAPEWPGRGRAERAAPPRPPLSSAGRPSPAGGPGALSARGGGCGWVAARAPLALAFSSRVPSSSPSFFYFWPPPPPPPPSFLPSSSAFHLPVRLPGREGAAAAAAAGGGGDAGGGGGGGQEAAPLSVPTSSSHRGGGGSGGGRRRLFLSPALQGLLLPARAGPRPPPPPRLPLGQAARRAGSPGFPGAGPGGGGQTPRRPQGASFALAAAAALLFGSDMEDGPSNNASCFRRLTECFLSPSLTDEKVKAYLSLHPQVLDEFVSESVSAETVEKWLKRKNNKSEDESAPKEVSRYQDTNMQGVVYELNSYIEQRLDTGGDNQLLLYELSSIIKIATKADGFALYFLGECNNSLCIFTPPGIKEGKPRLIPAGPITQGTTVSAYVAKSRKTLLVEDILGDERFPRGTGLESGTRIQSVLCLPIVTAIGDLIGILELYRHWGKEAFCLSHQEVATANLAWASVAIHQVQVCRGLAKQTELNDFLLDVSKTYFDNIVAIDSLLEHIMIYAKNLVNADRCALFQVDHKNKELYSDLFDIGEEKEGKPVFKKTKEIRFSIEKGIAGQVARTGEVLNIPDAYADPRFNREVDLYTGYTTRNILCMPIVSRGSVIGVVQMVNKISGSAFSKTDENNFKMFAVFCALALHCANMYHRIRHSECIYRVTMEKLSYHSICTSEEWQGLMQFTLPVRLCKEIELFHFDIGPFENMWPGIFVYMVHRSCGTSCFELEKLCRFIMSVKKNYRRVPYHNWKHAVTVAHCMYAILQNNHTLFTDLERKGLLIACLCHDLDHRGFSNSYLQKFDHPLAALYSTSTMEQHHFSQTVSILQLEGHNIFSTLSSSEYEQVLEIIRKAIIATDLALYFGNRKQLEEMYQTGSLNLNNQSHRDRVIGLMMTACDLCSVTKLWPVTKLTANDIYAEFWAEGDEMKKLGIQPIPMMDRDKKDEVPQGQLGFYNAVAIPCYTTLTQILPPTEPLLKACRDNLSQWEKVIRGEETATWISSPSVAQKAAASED
# In short: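 Recombinant human PDE10 with fluorescent substrate, 1 h, product separated by electrophoretic mobility shift. Loss of enzyme activity fitted against DMSO; initial screen 25 uM in duplicate, actives run to 50 uM maximum.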
# [3] = target: human Beta-secretase (BACE), BACE1 (gene 23621) (UniProt P56817); test: NVS_ENZ_hBACE: NovaScreen (NVS) Enzymatic Assay for human Beta-secretase (BACE) (AID 2283140);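 also: hits are inhibitors that reduce fluorescent substrate signal versus DMSO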
# Chain of human Beta-secretase (BACE), BACE1 (gene 23621) (P56817 whole entry, looked up): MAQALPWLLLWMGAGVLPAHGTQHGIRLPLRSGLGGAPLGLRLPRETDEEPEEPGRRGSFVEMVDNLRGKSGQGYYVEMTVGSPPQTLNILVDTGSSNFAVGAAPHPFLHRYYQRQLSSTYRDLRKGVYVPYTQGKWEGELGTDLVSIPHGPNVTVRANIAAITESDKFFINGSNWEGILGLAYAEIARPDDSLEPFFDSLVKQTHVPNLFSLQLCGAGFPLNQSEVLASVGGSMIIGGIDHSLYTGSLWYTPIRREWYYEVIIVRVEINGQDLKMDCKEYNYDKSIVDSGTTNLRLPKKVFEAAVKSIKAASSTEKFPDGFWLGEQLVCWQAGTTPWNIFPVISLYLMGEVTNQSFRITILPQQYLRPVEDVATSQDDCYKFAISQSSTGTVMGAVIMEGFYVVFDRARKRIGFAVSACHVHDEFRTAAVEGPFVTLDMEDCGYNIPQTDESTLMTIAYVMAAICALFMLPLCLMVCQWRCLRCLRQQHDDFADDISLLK
# In short: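 Cell-free assay of recombinant Sf9-expressed human BACE with fluorescent substrate, read by fluorescence intensity after 1 h. Primary screen in duplicate at 25 uM; actives then run in concentration series; loss of signal relative to DMSO.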
# [4] = target: human Matrix Metalloproteinase-9 (MMP9), MMP9 (gene 4318) (UniProt P14780); test: NVS_ENZ_hMMP9: NovaScreen (NVS) Enzymatic Assay for human Matrix Metalloproteinase-9 (MMP9) (AID 2283190);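 also: cell-free recombinant MMP9 protease activity read by fluorescent substrate signal; active means inhibition seen as loss of fluorescence signal versus DMSO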
# Chain of human Matrix Metalloproteinase-9 (MMP9), MMP9 (gene 4318) (P14780 whole entry, looked up): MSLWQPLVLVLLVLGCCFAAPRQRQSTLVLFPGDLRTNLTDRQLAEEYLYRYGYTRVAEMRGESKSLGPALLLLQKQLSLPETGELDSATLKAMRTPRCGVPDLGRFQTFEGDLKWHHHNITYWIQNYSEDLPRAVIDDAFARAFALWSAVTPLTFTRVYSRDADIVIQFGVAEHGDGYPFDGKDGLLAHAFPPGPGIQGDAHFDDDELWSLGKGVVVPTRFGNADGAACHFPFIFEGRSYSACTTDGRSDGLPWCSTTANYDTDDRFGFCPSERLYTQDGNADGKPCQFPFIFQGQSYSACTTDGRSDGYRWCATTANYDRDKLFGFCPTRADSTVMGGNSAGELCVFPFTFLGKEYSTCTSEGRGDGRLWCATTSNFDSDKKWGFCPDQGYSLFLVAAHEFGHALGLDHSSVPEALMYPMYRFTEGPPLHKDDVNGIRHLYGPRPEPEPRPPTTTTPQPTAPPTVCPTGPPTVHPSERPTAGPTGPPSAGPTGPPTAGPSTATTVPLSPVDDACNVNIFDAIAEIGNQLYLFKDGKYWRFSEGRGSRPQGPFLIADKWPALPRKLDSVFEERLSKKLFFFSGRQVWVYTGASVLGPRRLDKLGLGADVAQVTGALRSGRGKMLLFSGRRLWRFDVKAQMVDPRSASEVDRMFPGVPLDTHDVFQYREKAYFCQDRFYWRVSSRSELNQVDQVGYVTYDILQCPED
# In short: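 Screening concentration 25 uM, duplicate wells, then dose series for confirmation. Cell-free enzymatic reaction measured by fluorescence intensity 1 h post-dosing; decreased signal versus DMSO taken as activity.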
# [5] = target: Cytochrome P450 2C19 (Homo sapiens) (UniProt P33261); test: NVS_ADME_hCYP2C19: NovaScreen (NVS) CYP450-related Enzyme Activity (ADME) Assay for human CYP2C19 (AID 2283113);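 also: potency for inhibition seen as loss of fluorescent signal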
# In short: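 Chemicals first screened in duplicate at 10 uM against recombinant human enzyme produced in insect cells; confirmed actives then run as concentration series. Fluorogenic substrate turnover read by fluorescence after 1 h, normalised to acetonitrile.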
# [6] = target: human Caspase 5 (CASP5), CASP5 (gene 838) (UniProt P51878); test: NVS_ENZ_hCASP5: NovaScreen (NVS) Enzymatic Assay for human Caspase 5 (CASP5) (AID 2283137)
# Chain of human Caspase 5 (CASP5), CASP5 (gene 838) (P51878 whole entry, looked up): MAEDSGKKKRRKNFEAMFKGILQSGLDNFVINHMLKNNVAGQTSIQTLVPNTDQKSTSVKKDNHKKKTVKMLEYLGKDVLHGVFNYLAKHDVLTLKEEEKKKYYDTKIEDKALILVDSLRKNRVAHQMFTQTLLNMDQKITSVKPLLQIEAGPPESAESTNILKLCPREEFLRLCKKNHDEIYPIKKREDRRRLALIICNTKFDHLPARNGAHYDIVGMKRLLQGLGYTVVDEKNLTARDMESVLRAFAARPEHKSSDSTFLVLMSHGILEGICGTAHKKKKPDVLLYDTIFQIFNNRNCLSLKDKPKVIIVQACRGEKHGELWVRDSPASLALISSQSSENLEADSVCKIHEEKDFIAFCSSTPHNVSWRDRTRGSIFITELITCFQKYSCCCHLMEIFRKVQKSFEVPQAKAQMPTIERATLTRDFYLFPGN
# In short: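 Recombinant human caspase 5 expressed in E. coli, fluorogenic substrate, fluorescence read 2 h after dosing. Single-point 25 uM duplicate screen, then concentration-response to maximum 50 uM for actives; DMSO baseline.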
# [7] = target: human Dual Specificity Protein Phosphatase 3 (DUSP3), DUSP3 (gene 1845) (UniProt P51452); test: NVS_ENZ_hDUSP3: NovaScreen (NVS) Enzymatic Assay for human Dual Specificity Protein Phosphatase 3 (DUSP3) (AID 2283152);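 also: phosphatase activity of recombinant human DUSP3 on a fluorogenic substrate without cells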
# In short: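 Cell-free assay with recombinant human DUSP3 and fluorogenic substrate, read by fluorescence intensity. Primary screen ran duplicate at 25 uM; actives followed up in concentration series; loss of signal versus DMSO scored.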
# [8] = target: human Phosphoinositide 3-kinase alpha (PI3Ka), PIK3CA (gene 5290) (UniProt P42336); test: NVS_ENZ_hPI3Ka: NovaScreen (NVS) Enzymatic Assay for human Phosphoinositide 3-kinase alpha (PI3Ka) (AID 2283196)
# In short: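 Duplicate single-point screen (25 uM), then singleton dose-response (max 50 uM) for compounds meeting the threshold. Cell-free kinase reaction, 1 h; fluorescent mobility-shift readout.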
# [9] = target: human Vascular Endothelial Growth Factor Receptor 1 (VEGFR1), FLT1 (gene 2321) (UniProt P17948); test: NVS_ENZ_hVEGFR1: NovaScreen (NVS) Enzymatic Assay for human Vascular Endothelial Growth Factor Receptor 1 (VEGFR1) (AID 2283226)
# Chain of human Vascular Endothelial Growth Factor Receptor 1 (VEGFR1), FLT1 (gene 2321) (P17948 whole entry, looked up): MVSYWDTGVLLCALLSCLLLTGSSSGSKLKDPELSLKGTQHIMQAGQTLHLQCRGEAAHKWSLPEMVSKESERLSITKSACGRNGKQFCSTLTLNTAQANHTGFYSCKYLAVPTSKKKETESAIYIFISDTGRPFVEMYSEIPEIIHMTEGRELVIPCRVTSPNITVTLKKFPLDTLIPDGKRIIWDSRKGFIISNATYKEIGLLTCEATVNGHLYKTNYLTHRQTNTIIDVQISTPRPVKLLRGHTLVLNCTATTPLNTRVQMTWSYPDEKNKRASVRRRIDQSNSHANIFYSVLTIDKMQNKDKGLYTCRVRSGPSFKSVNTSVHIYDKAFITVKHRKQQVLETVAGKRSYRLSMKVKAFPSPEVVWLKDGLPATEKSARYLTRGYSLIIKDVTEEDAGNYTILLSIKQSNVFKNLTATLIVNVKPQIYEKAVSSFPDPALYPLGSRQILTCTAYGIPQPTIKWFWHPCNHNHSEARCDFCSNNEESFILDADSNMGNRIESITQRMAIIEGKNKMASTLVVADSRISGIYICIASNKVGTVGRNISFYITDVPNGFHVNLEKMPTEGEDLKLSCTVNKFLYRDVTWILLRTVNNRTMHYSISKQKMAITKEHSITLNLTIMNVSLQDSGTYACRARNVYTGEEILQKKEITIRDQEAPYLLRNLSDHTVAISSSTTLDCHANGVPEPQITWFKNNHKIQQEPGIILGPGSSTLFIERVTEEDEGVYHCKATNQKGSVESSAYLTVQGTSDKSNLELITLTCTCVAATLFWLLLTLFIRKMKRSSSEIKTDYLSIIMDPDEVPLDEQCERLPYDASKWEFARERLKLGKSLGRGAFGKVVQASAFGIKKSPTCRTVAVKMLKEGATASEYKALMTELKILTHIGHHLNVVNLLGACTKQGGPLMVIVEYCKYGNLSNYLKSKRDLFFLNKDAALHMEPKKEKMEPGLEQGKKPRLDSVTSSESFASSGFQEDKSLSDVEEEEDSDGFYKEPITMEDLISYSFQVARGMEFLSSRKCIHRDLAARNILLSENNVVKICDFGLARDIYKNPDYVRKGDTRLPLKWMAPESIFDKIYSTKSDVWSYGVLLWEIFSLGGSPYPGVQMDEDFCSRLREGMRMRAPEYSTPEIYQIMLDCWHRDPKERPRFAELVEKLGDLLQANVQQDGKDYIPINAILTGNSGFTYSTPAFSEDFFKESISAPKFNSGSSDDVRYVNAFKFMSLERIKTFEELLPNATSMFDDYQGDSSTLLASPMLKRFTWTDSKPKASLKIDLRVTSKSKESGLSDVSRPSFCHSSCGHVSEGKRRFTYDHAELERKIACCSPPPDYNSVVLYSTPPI
# In short: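 Cell-free assay of recombinant human VEGFR1 kinase with substrate, measured 1 h after dosing; fluorescence with electrophoretic mobility-shift separation of substrate and product, referenced to DMSO; primary screen at 25 uM in duplicate, actives then run in concentration series.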
# [10] = target: sheep Cyclooxygenase-1 (Cox1), PTGS1 (gene 443551) (UniProt P05979); test: NVS_ENZ_oCOX1: NovaScreen (NVS) Enzymatic Assay for sheep Cyclooxygenase-1 (Cox1) (AID 2283239);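 also: actives reduce cyclooxygenase activity so potencies are for inhibitors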
# In short: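 Native ovine seminal vesicle protein serves as enzyme source in this biochemical assay. Colorimetric signal is recorded 0.66 h after chemical addition, and decreases versus the DMSO control define activity.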
# [11] = target: Mitogen-activated protein kinase 3 (Homo sapiens) (UniProt P27361); test: NVS_ENZ_hMAPK3: NovaScreen (NVS) Enzymatic Assay for human Mitogen-Activated Protein Kinase 3 (MAPK 3) (AID 2283177)
# In short: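 Cell-free enzymatic assay with recombinant protein and specific substrate; fluorescence and electrophoretic mobility shift read-out 1 h after dosing. Primary screen duplicate at 25 uM; actives then run in concentration-response up to 50 uM, loss of signal versus DMSO.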
# [12] = target: Tyrosine-protein phosphatase non-receptor type 11 (Homo sapiens) (UniProt Q06124); test: NVS_ENZ_hPTPN11: NovaScreen (NVS) Enzymatic Assay for human Protein Tyrosine Phosphatase Non-receptor Type 11 (PTPN11) (AID 2283202)
# In short: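 Recombinant human PTPN11 activity on a fluorescent substrate, with substrate/product separated by electrophoretic mobility shift; read 0.5 h after dosing, loss of signal vs DMSO. Duplicate 25 uM screen, then concentration-response up to 50 uM.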
# [13] = target: Tyrosine-protein phosphatase non-receptor type 12 (Homo sapiens) (UniProt Q05209); test: NVS_ENZ_hPTPN12: NovaScreen (NVS) Enzymatic Assay for human Protein Tyrosine Phosphatase Non-receptor Type 12 (PTPN12) (AID 2283204)
# In short: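 Single-concentration duplicates (25 uM) preceded singleton concentration-response up to 50 uM for chemicals passing threshold. Cell-free recombinant PTPN12 activity was read 1.33 h after dosing via fluorescence after mobility-shift separation; loss of signal versus DMSO.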
# [14] = target: human Vascular Endothelial Growth Factor Receptor 3 (VEGFR3), FLT4 (gene 2324) (UniProt P35916); test: NVS_ENZ_hVEGFR3: NovaScreen (NVS) Enzymatic Assay for human Vascular Endothelial Growth Factor Receptor 3 (VEGFR3) (AID 2283229)
# In short: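 Cell-free recombinant VEGFR3 kinase reaction with fluorescent substrate, read 1 h after dosing by electrophoretic mobility shift separation of substrate and product. Single-concentration duplicate screen at 25 uM, then concentration-response up to 50 uM; loss of activity versus DMSO.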
# [15] = target: human Vascular Endothelial Growth Factor Receptor 2 (VEGFR2), KDR (gene 3791) (UniProt P35968); test: NVS_ENZ_hVEGFR2: NovaScreen (NVS) Enzymatic Assay for human Vascular Endothelial Growth Factor Receptor 2 (VEGFR2) (AID 2283230)
# In short: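 Cell-free recombinant VEGFR2 kinase, fluorescent substrate with electrophoretic mobility-shift separation; read 1 h after dosing. Screened at 25 uM in duplicate, hits to concentration-response up to 50 uM; loss-of-signal versus DMSO.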
# [16] = target: sheep Cyclooxygenase-2 (Cox2), PTGS2 (gene 443460) (UniProt P79208); test: NVS_ENZ_oCOX2: NovaScreen (NVS) Enzymatic Assay for sheep Cyclooxygenase-2 (Cox2) (AID 2283231)
# In short: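 Compounds were first run at 25 uM in duplicate against tissue-extracted ovine COX-2; those passing a preset inhibition threshold went to singleton concentration-response testing with a 50 uM maximum. Read-out: absorbance at 0.66 hour.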
structure (smiles),measurement,setting,value
CC1=CCC2C(=O)OC(=O)C2C1 (stereo not given),outcome,[1],inactive
Brc1nc2ccccc2s1,outcome,[1],inactive
Nc1cc([N+](=O)[O-])cc(Cl)c1O,outcome,[2],inactive
CCC(C)CO (stereo not given),outcome,[3],inactive
same,AC50,[4],6.58 µM (active)
O=C1c2c(O)ccc(Nc3ccc(CCO)cc3)c2C(=O)c2c([N+](=O)[O-])ccc(O)c21,AC50,[5],4.49 µM (active)
same,AC50,[6],0.148 µM (active)
same,AC50,[3],0.129 µM (active)
same,AC50,[7],2.37 µM (active)
same,AC50,[8],2.07 µM (active)
same,AC50,[9],0.885 µM (active)
CC(=O)CCC(C)C,outcome,[4],inactive
CCN(CC)c1ccc2c(c1)Oc1cc(N(CC)CC)ccc1C21OC(=O)c2ccccc21,outcome,[2],inactive
CC(C)CCCC(C)CCO (stereo not given),AC50,[4],6.27 µM (active)
same,outcome,[10],inactive
O=C1C=CC(=O)N1c1ccc(Cc2ccc(N3C(=O)C=CC3=O)cc2)cc1,AC50,[6],4.26 µM (active)
same,outcome,[1],inactive
same,AC50,[4],2.59 µM (active)
same,outcome,[2],inactive
C#CC(O)CCC (stereo not given),outcome,[2],inactive
Cc1cc(=O)[nH]c(C(C)C)n1,AC50,[1],9.31 µM (active)
O=C(Cl)c1ccc(Cl)cc1Cl,outcome,[2],inactive
O=C(c1ccccc1)c1ccc(O)cc1O,AC50,[7],16.5 µM (active)
same,outcome,[1],inactive
same,AC50,[4],13.7 µM (active)
Cc1ccc(O)c(-n2nc3ccccc3n2)c1,AC50,[4],9.4 µM (active)
CCCCCCCCCCCCCC[P+](CCCC)(CCCC)CCCC,AC50,[11],20.2 µM (active)
same,AC50,[4],2.12 µM (active)
same,AC50,[12],14.8 µM (active)
same,AC50,[13],18.5 µM (active)
same,AC50,[9],10 µM (active)
same,AC50,[14],17.5 µM (active)
same,AC50,[15],11.4 µM (active)
same,AC50,[16],5.19 µM (active)
c1ccc(C[P+](c2ccccc2)(c2ccccc2)c2ccccc2)cc1,AC50,[5],1.87 µM (active)
